Compounds with a hit are over-represented: about 11% of the library has one in this group of screens.
ALDH1A1 inh: inhibitors of human aldehyde dehydrogenase 1A1; P00352; Purified ALDH1A1, NADH fluorescence, propionaldehyde substrate; Potency, µM (highest dose often 75.3 µM), actives largely listed as inhibitors; 220,000 compounds, 7.3% hits; active means well fitted inhibition curve with a large enough effect, not every such curve was filed as active; inconclusive means small, poorly fitted or top-dose-only effect, or another doubt; inactive means no such curve, though single readings can be large or run the other way
CBFb RUNX1 block: inhibitors of human CBF-beta and RUNX1 interaction; AlphaScreen CBFb-His/RUNX1-biotin binding, biochemical; Potency, µM (doses to about 59.8 µM), most hits filed as inhibitors; 230,000 tested, under 10 active; AID 1477
Target sequence (Q01196 whole entry, looked up): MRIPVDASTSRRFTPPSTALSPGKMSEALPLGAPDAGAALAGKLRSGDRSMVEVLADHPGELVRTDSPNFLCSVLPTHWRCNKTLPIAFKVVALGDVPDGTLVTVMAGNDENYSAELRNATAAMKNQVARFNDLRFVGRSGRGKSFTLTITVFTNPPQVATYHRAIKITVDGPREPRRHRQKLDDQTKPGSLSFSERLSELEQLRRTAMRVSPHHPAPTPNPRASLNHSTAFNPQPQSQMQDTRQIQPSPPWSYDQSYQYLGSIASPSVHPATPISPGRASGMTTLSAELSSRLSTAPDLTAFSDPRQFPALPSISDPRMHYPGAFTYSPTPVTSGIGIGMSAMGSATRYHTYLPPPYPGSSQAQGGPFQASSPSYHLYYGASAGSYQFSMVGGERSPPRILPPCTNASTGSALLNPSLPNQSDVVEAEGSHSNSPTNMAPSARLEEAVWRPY
Target sequence (Q13951 whole entry, looked up): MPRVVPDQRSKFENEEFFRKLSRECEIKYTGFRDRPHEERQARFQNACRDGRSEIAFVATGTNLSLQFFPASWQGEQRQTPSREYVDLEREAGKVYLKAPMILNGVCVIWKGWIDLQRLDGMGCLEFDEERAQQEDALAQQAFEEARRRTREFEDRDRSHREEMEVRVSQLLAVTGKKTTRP
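Bead-based AlphaScreen assay; binding partners His-tagged CBF-beta and biotinylated RUNX1 at 30 nM each. Compound exposure 15 min after a 20-min protein preincubation; bead step 90 min; all steps at room temperature.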
HPGD block: HPGD (human) dehydrogenase inhibition. P15428. purified HPGD, NADH fluorescence kinetic, PGE2 substrate. Potency, µM, most hits filed as inhibitors. AID 894. 150,000 compounds, 4.3% hits; active means well fitted inhibition curve with a large enough effect, not every such curve was filed as active; inconclusive means small, poorly fitted or top-dose-only effect, or another doubt; inactive means no such curve, though single readings can be large or run the other way
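20 nM HPGD preincubated 15 min at room temperature with compound in 50 mM Tris-HCl pH 8, 0.01% Tween 20. Started with 1 mM NAD+ and 30 uM prostaglandin E2; NADH fluorescence (360/450 nm) read 5 times over 30-s intervals, last minus first.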
HTT aggregate: mutant huntingtin aggregation inhibition | PC12 HttQ103-GFP aggregates, Acumen cytometry, 40 h | Potency, µM (highest dose often 46.1 µM), most hits filed as inhibitors | 220,000 compounds, 1.1% hits | AID 1688; further: nearly all actives have a fitted effect of over 60% in size
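Steps: seed 1500 PC12 HTTQ103-GFP cells/well; add tebufenozide, 100 nM final; add compound titration; add ATPLite reagent; quantify GFP aggregates by laser scanning cytometry.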
HTT cytoprotect: Huntington cell model cytoprotection by ATP luminescence; PC12 HTT-Q103 induced, cytoprotection, ATP luminescence, 40 h; Potency, µM (top dose mostly 56.4 µM), actives largely listed as activators; 230,000 compounds, 0.14% hits; further: nearly all actives have a fitted effect of over 45% in size
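PC12 cells with ecdysone-inducible HTT exon 1 Q103-GFP, induced with 100 nM tebufenozide and co-treated with library compounds in a dose series (1536-well, 1500 cells/well). Cytoprotection read as ATP content by ATPlite luminescence.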
PNC inhibitor: perinucleolar compartment assembly inhibition | 140,000 compounds, 3.1% hits | activity change (PNC), negative = inhibition, % at 10 µM | AID 2417 | PC3M PTB-GFP, PNC prevalence imaging, 16 h; stronger effect = lower value;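 active means readout at or below -70, meaning at least 70% loss of cells showing the perinucleolar compartment, a nuclear body marking cancer cells; inconclusive means readout between -30 and a set limit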
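PC3M cells stably expressing PTB-GFP, 750–1000 cells/well, treated 16 h at 37 °C with compound (23 nl of library stock), in duplicate. After paraformaldehyde fixation and Hoechst stain, imaged at 20x; PNC prevalence scored by image analysis.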
Hits are given with their value; - = inactive; ? = inconclusive; . = no result shown; [ ] = remark or other dose. Unless noted, the call rests on the fitted dose curve; in most records, active means well fitted curve in the direction sought with a large enough effect; inconclusive means small, poorly fitted or top-dose-only effect, or another doubt; inactive means no such curve, though single readings can be large; an effect the other way counts as inactive or inconclusive.

SMILES | ALDH1A1 inh | CBFb RUNX1 block | HPGD block | HTT aggregate | HTT cytoprotect | PNC inhibitor
Cc1cc2c(=O)n(CC(=O)N3CCN(c4ccccc4)CC3)cnc2s1 | - | - | - | - | -[10 µM] | -122
Cc1noc(C)c1-c1ccc2ncnc(NCc3ccccc3F)c2c1 | . | - | . | . | . | .
O=c1c(-c2ccccc2)nc2cnc(N3CCNCC3)nc2n1-c1ccccc1 | ? | . | . | . | - | .
COc1cccc(N(C(=O)CCl)C(C(=O)NCCc2ccccc2)c2cccs2)c1 (configuration not stated) | - | - | - | 22µM | -[10 µM] | -
Cc1onc(-c2ccccc2)c1C(=O)Nc1nc2c(s1)C(=O)CC(C)(C)C2 | ? | - | - | - | -[10 µM] | ?
O=C(Nc1cccnc1)c1ccc2nc(-c3ccccc3)c(-c3ccccc3)nc2c1 | 17.8µM | - | . | - | . | .
N#Cc1cnc(SCCc2ccccc2)nc1N | ? | - | - | - | -[1.9 µM] | -83
CCN1/C(=C/c2sc(-c3ccccc3C)c[n+]2C)Sc2ccccc21 | ? | - | . | 2.2µM | - | .
CC(C)[C@H](NC(=O)OC(C)(C)C)[C@@H](O)CC(=O)OC(C)(C)C | -[13.5 µM] | -[13.1 µM] | . | . | -[10 µM] | .
CC(=O)N1CC2(CC2)CC1c1ccccc1 (configuration not stated) | - | - | - | . | - | .
Cc1ccc(-c2csc(=Nc3cccnc3)n2CCCN2CCCC2=O)cc1C | 7.94µM | - | - | - | -[10 µM] | -
CC(NC(=O)C1CCCO1)c1ccccc1 (configuration not stated) | - | - | 18µM | - | -[10 µM] | -
O=C(CCN1C(=O)c2ccccc2C1=O)Nc1sc2c(c1C(=O)NCc1ccco1)CCCC2 | ? | - | - | - | - | -114
C=CCN1C(=O)CSc2ccc(C(=O)NCc3ccco3)cc21 | 22µM | - | - | - | -[0.074 µM] | -
CCOC(=O)N/N=C1/C[C@@H](O)[C@@H](O)[C@@H]2[C@@H]3C(=O)N(Cc4ccccc4)C(=O)[C@H]3CC[C@H]12 | -[13.5 µM] | -[13.1 µM] | . | . | -[10 µM] | .
COC(=O)c1cccnc1 | ? | ? | - | - | - | .
COc1ccc(C2/C=C\CN([S+](=O)([O-])c3ccc4ccccc4c3)C(C)C(=O)N2Cc2ccc(F)cc2)cc1 (configuration not stated) | . | - | . | . | . | .
Cc1ccc(/C(O)=C2/C(=O)C(=O)N(CCN3CCOCC3)C2c2cccnc2)cc1 (configuration not stated) | ? | - | - | - | -[10 µM] | -
COc1cccc(-c2nn3c(-c4ccccn4)nnc3s2)c1 | - | - | 32µM | - | - | -
CCC(C(=O)Nc1cnccn1)c1ccccc1 (configuration not stated) | - | - | - | - | -[10 µM] | ?
COc1ccc(S(=O)(=O)Nc2cccc(C(C)=O)c2)cc1Br | 32µM | - | . | -[9.22 µM] | - | .
COc1ccc(N(C)C(=O)c2cnc(N3CCN(c4ncccn4)CC3)c3ccccc23)cc1 | - | - | 28µM | - | - | -
COc1ccc(Br)cc1CN1CCN(C(=O)c2ccc(F)cc2)CC1 | ? | - | . | -[9.22 µM] | -[10 µM] | .
CCOC(=O)c1nc(N2CCN(C(=O)OCC)CC2)c2c3c(sc2n1)CCCC3 | ? | - | ? | - | - | -
CCS(=O)(=O)c1ccc(N=Nc2ccc(O)c3ncccc23)c(OC)c1 | - | . | . | ? | - | .
SMILES | ALDH1A1 inh | CBFb RUNX1 block | HPGD block | HTT aggregate | HTT cytoprotect | PNC inhibitor
CC1=C(C(=O)Nc2ccccc2C)C(c2ccc(C)o2)NC(=S)N1 (configuration not stated) | ? | - | - | - | -[10 µM] | -
COc1ccc(Cc2nnc(N/N=C/c3ccc(Br)cc3)[nH]c2=O)cc1OC | - | - | . | -[9.22 µM] | -[10 µM] | .
O=S(=O)(Nc1nc2c(s1)CCCC2)c1ccc2ccccc2c1 | - | - | - | 11.2µM | - | -
Cc1nc(Nc2c(Cl)cccc2Cl)sc1C(=O)Nc1ccccc1 | 14.1µM | - | - | 11.2µM | -[10 µM] | -
CCC1CCc2c(sc3ncnc(N4CCOCC4)c23)C1 (configuration not stated) | - | - | - | ? | -[10 µM] | -126
COc1cc(C(=O)Nc2ccc(S(=O)(=O)N3CCCCC3C)cc2)cc(OC)c1OC (configuration not stated) | ? | - | - | - | - | ?
CNc1ncnc2c1ncn2[C@H]1C[C@H](OP(=O)(O)O)[C@@H](COP(=O)(O)O)O1 | - | - | - | . | . | .
COc1ccc(C(O)c2nc3ccccc3n2C(C)C)cc1 (configuration not stated) | . | - | . | -[9.22 µM] | -[10 µM] | .
Oc1ccc(CN2CCCCC2)c2cccnc12 | ? | - | - | -[1.84 µM] | -[1.9 µM] | -
Cc1cc(S(=O)(=O)N2CCC(N3CCCCC3)CC2)ccc1-n1cnnn1 | 0.028µM | - | - | - | . | -
CCOC(=O)c1ccc2c(c1)C(=O)N(C1CCCCC1)C2=O | 22.4µM | - | - | - | - | -
Cc1nn(Cc2ccccc2)c2c1C(c1cccnc1)C(C#N)=C(N)O2 (configuration not stated) | 7.9µM | - | - | - | - | -
Cc1cccc2nc(=S)n(C(=O)c3ccco3)n12 | 4.74µM | - | ? | - | -[10 µM] | ?
COc1ccc(Nc2nc3ccccc3nc2NS(=O)(=O)c2ccc(NC(C)=O)cc2)cc1 | . | - | . | -[9.22 µM] | -[10 µM] | .
CCCn1c(C)nc2c(NCC3CCCN3CC)nc(C)nc21 (configuration not stated) | - | - | - | . | - | .
COc1ccc([C@@H]2CC(=O)c3c(O)cc(O[C@@H]4O[C@H](CO)[C@@H](O)[C@H](O)[C@H]4O[C@@H]4O[C@@H](C)[C@H](O)[C@@H](O)[C@H]4O)cc3O2)cc1 | . | - | . | . | . | .
CC(C)(C)OC(=O)NCC12C=CC(O1)C1C(=O)N(Cc3ccccc3)C(=O)C12 (configuration not stated) | 3.16µM | - | - | - | -[1.9 µM] | -
CCOC(=O)CCCSc1nc2sc3c(c2c(=O)[nH]1)CCC3 | - | - | 3.55µM | -[9.22 µM] | - | -
O=C(CSc1ncnc2sc3c(c12)CCCC3)c1ccco1 | 22.4µM | - | ? | ? | -[10 µM] | ?
O=[n+]1ccn([O-])c2ccccc21 | . | . | . | - | - | .
Clc1cccc(CSc2ccc(-c3ccco3)nn2)c1 | 25.1µM | - | . | - | - | .
COc1ccc(CCN2CC34C=CC(O3)C(C(=O)NCc3ccccc3)C4C2=O)cc1OC (configuration not stated) | - | - | 10µM | - | - | -
COc1ccc2cc3c(N)nn(C(=O)Cc4ccc(Cl)cc4)c3nc2c1 | - | - | - | 7.94µM | - | -

Source: PubChem BioAssay (National Center for Advancing Translational Sciences (NCATS))
